Among all 2,400 compounds or so, about 220 (9.2%) were called active. This is one part of a sample in which actives are shown more often than they occur. Unmarked numbers belong to inactive results.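 Rule for the calls: active = signal change above the mean of dofetilide-free buffer controls plus 3 SD, so a positive margin; inactive = the rest.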
Experiment: thallium signal changes without hERG – cell-based, CHO-K1 parental line, FluxOR thallium flux, counter-screen for hERG block protection project, confirmation (AID 1839);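 note: compounds applied alone with no dofetilide to cells lacking hERG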
Settings: CHO-K1 parental cells, FluxOR thallium flux fluorescence; at 10 µM

Row | SMILES | signal change vs control minus 3*SD hit threshold (margin above threshold, higher = more increase)
1 | C=CCc1cc(Cl)ccc1OCCOCCN(C)C | -30%
2 | C/C(=N/NC(=O)c1ccncc1)c1ccc2c(c1)OCO2 | -30.7%
3 | COc1ccccc1CNC(=O)COC(=O)c1ccccn1 | -28.9%
4 | Cc1cccc(NC(=O)CCNC(=O)c2ccco2)c1C | -27.7%
5 | O=C(NC(=S)Nc1ccc(N2CCOCC2)c(Cl)c1)c1sc2ccccc2c1Cl | -3.9%
6 | O=c1cc(-c2ccccc2)cc(-c2ccccc2)n1O | -22.5%
7 | CC1CCc2c(sc(NS(=O)(=O)c3ccccc3)c2C(=O)OC(C)C)C1 (centres undefined) | 5.8% (active)
8 | CCOc1ccc(NC(=S)NS(=O)(=O)c2cc(Br)ccc2OCC)cc1 | -3.6%
9 | C/C(=N\NC(=O)c1cc2ccccc2cc1O)c1cc2ccccc2o1 | 50.8% (active)
10 | CNC(=S)N/N=C/c1cc(Br)cc(Br)c1O | -14.8%
11 | COCc1cc(C)nc(OCC(=O)N/N=C/c2ccc(-c3cc([N+](=O)[O-])ccc3Cl)o2)c1C#N | -29.8%
12 | CCc1nc2sc3c(c2c(=S)[nH]1)CC(C)(C)OC3 | -18.6%
13 | CCCCOC(=O)c1ccc(NC(=S)NC(=O)c2c(Br)c(C)nn2C)cc1 | 6.3% (active)
14 | COc1ccc(NC(=O)c2ccc(COCC(F)(F)C(F)F)cc2)cc1 | -40.3%
15 | Oc1c(Cl)cc(Cl)cc1/C=N/c1ncn[nH]1 | -9.1%
16 | CCN(CC)c1ccc(NC(=S)NC(=O)c2ccco2)cc1 | -1.8%
17 | Cc1c(Cl)cccc1NC(=S)N=Nc1c(O)n(CN2CCOCC2)c2ccccc12 | -31.2%
18 | CC1=CCC[C@@H]2[C@@](C)(CC/C(C)=C/C(=O)O)[C@H](C)CC[C@@]12C | 7.9% (active)
19 | O=C(N/N=C\c1coc2ccccc2c1=O)c1ccco1 | -25.6%
20 | CCCSc1cc(NCCOC(C)=O)c([N+](=O)[O-])c2nonc12 | -28.6%

Row | SMILES | signal change vs control minus 3*SD hit threshold (margin above threshold, higher = more increase)
21 | COc1cccc(C=NCC(C)N=Cc2cccc(OC)c2O)c1O (centres undefined) | -13.1%
22 | Cn1cc([N+](=O)[O-])c(C(=O)N/N=C\c2c[nH]c3ccccc23)n1 | -27%
23 | Cc1ccc(S(=O)(=O)c2nnn3c2nc(N2CCOCC2)c2ccccc23)c(C)c1 | -25.3%
24 | CCN(c1ccccc1)S(=O)(=O)c1ccc(NC(=S)NC(=O)c2ccc(Br)o2)cc1 | -20.8%
25 | Cc1cccc(N2CCN(C(=O)Cc3c(C(=O)O)[nH]c4ccc(Cl)cc34)CC2)c1C | -33.6%
26 | CC1=NN(C(=O)c2ccccc2Br)C(O)(c2ccc(Cl)cc2)C1 (centres undefined) | -36.1%
27 | CCc1ccc(/C=N/NC(=O)c2nnn(-c3nonc3N)c2C(C)C)cc1 | -35%
28 | O=C(COc1ccc2c3c(c(=O)oc2c1)CCC3)N[C@@H](Cc1ccccc1)C(=O)O | -5.5%
29 | COc1ccc(/C=C/c2cc(=O)c3cc(Cl)ccc3o2)cc1 | -32.9%
30 | COC(=O)c1sccc1NC(=O)CSc1ccccc1NS(=O)(=O)c1cc(Cl)ccc1Cl | -29.7%
31 | Oc1ccc(N=Nc2ccccc2-c2nn[nH]n2)c(O)c1 | -14.2%
32 | O=c1c(-c2ccc(Cl)cc2)[n+]([O-])c2ccccc2n1O | 29.3% (active)
33 | COc1ccc(C(=O)N(CN2CCCC2=O)c2ccc(C)cc2)cc1 | -4.3%
34 | S=c1[nH]c2cc(-c3ccccc3)ccc2o1 | 38.6% (active)
35 | c1ccc(SSc2ccccn2)nc1 | -36.9%
36 | CCc1ccc(NC(=O)C(=O)NNC(=O)c2cccs2)cc1 | 18.1% (active)
37 | CC1CCCCC1NC(=S)NC(=O)c1sc2ccccc2c1Cl (centres undefined) | -26.5%
38 | COc1ccc(NC(=S)NC(NC(=O)c2cccc3ccccc23)C(Cl)(Cl)Cl)c([N+](=O)[O-])c1 (centres undefined) | -33.1%
39 | Cc1cc(C(=O)NCCN2C(=O)S/C(=C\c3cccs3)C2=O)ccc1[N+](=O)[O-] | -31.4%
40 | COC(=O)c1sccc1NC(=S)N1CCN(C)CC1 | -34.3%

Row | SMILES | signal change vs control minus 3*SD hit threshold (margin above threshold, higher = more increase)
41 | O=C(NC(=S)Nc1ccccc1Cl)c1ccco1 | -7.5%
42 | Cc1ccc(C(=O)NNc2cc(N3CCCC3)nc(N3CCCC3)n2)cc1 | -21.8%
43 | CCOC(=O)c1c(NC(=S)NC)sc2c1CCCC2 | -11%
44 | N=C1S/C(=C\c2ccc(-c3cccc(Cl)c3)o2)C(=O)N1c1nccs1 | -18.8%
45 | CCCCCN(C(=O)CCC(=O)OCC(=O)N(C)C1CCCCC1)c1c(N)n(CCCC)c(=O)[nH]c1=O | -20.9%
46 | O=C(COc1coc(CN2CCc3ccccc3C2)cc1=O)Nc1cccc(Cl)c1 | -31.3%
47 | Cc1ccc2nc(NC(=S)NC(=O)c3ccco3)sc2c1 | 13.7% (active)
48 | Cc1cccc(NC(=S)NC(=O)c2ccc(Br)o2)c1C | -13.6%
49 | O=c1c2ccccc2nc(-c2ccc(Cl)c(Cl)c2)n1O | 20.1% (active)
50 | O=C(NCc1cccs1)C1CC(c2ccc(F)cc2)=NO1 (centres undefined) | -40.3%
51 | Cc1ccc(C(=O)NC(=S)N(C)Cc2ccccc2)cc1 | -19.2%
52 | COC(=O)C1=C(C)N(CC2CCCO2)C(=O)/C1=C\c1ccc(O)cc1 (centres undefined) | -14.9%
53 | COC(=O)C1=C(C)NC2=C(C(=O)CCC2)C1c1ccc(-c2ccsc2C(=O)OC)o1 (centres undefined) | -17.8%
54 | CCCCCC/C(C)=C1/SC(=S)NC1=O | 39.1% (active)
55 | O=C(NC(=S)Nc1nc2c(s1)CSc1ccccc1-2)c1ccccc1 | -20.9%
56 | CC1CCN(C(=S)NC(=O)c2ccc(C(C)(C)C)cc2)CC1 | -18%
57 | CC(C)(C)c1cc(C(=O)NNC(=O)c2ccc(Cl)cc2)no1 | -1.2%
58 | S=c1nc(Cc2ccc(Cl)cc2)[nH]c2ccccc12 | 7.6% (active)
59 | Cc1ccc(N=Cc2cc(Br)cc(Cl)c2O)cc1 | -4.8%
